From PubChem BioAssay come the findings set out here.

Activity calls are given as the source filed them.

Test [1] concerns Human papillomavirus type 1a protein E7 (residues 44-93). In words: HPV1a E7 fragment binders on microarrays, primary screen, biochemical, small-molecule microarray, residues 44-93, 635 nm fluorescence (AID 1108).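 Also: E7 fragment applied at 1 µg/mL in TBST for 1 h at 4 C; score combines spot fluorescence with its signal to noise ratio.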 The settings on record: small-molecule microarray binding, fluorescence 635 nm; higher = more signal.
Test [2] in a line: modulators of HCV replicon luciferase signal, primary screen, HCV replication inhibitor project, Huh7 cells, luciferase reporter (AID 1109).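 Also: huh7 hepatoma cells harbouring a luciferase neomycin HCV replicon reporter; luciferase luminescence as measure of HCV replicon replication; test concentration not given here.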 The settings on record: 48 h, higher = more signal. A general note: A replicon is a self-replicating genome or part of one, used to study replication in cells.
Test [3] addresses Left-right determination factor 2 (Homo sapiens) (UniProt O00292). The test is described as follows: LEFTY2 binders on small-molecule microarrays, primary screen, biochemical, small-molecule microarray, 635 nm fluorescence scan (AID 1110). The settings on record: LEFTY2 binding, higher = more signal.
In test [4] the target is Calmodulin-1 (Homo sapiens) (UniProt P0DP23). In words: CALM1 binders on microarrays, EGTA buffer, profiling panel, biochemical, small-molecule microarray, Cy5-labelled CALM1 (AID 1111).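 Also: labelled calmodulin applied in Tris saline Tween buffer holding calcium plus EGTA and DTT.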 To be noted: Cy5-CALM1 binding fluorescence, higher = more signal.
For test [5] the target is unchanged. In words: calcium-bound CALM1 binders on microarrays, profiling panel, artefact control for SMM control-protein annotation, biochemical, small-molecule microarray, Cy5-labelled CALM1, plus calcium (AID 1112).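 Also: score merges spot fluorescence with signal to noise from triplicate slides.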 To be noted: Cy5-CALM1 binding fluorescence, higher = more signal.
Test [6] can be described thus: small-molecule microarray binders of probe aWnt5a, primary screen, biochemical, biotinylated probe, 635/667 nm fluorescence (AID 1113).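 Also: score merges 667 nm fluorescence intensity with signal-to-noise per printed feature.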 To be noted: higher = more signal.
Test [7] can be described thus: small-molecule microarray binders of probe aShh, primary screen, biochemical, biotinylated probe, 635/667 nm fluorescence (AID 1114).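 Also: probe is biotin-labelled aShh protein from a stem cell growth factor screen; measures binding of labelled protein to compounds printed on the slide; score merges feature fluorescence at 667 nm with signal-to-noise.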 To be noted: higher = more signal.
Test [8] can be described thus: small-molecule microarray binders of probe aNog, primary screen, biochemical, biotinylated probe, 635/667 nm fluorescence (AID 1115).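 Also: probe is biotinylated aNog protein used at 0.15 µg/mL for 1 h at 4 C; z-score combines 667 nm fluorescence of each spot with its signal to noise.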 The settings on record: higher = more signal.
Test [9] has as its target Torsin-1A-interacting protein 1 (Homo sapiens) (UniProt Q5JTV8). The test is described as follows: LAP1 binders from COS7 cell lysate, primary screen, small-molecule microarray, 635/667 nm fluorescence (AID 1116). The settings on record: COS7-hLAP1 lysate binding, 635 nm fluorescence, higher = more signal.
The target of test [10] is Alpha-bungarotoxin (Bungarus multicinctus) (UniProt P60615). In words: alpha-bungarotoxin binders on microarray, profiling panel, artefact control for SMM control protein annotation, biochemical, small-molecule microarray, Alexa647 label, 635/667 nm fluorescence (AID 1117). To be noted: alpha-BTX-A647 binding fluorescence, higher = more signal.
The target in a further test is Albumin (Bos taurus) (UniProt P02769). The test is described as follows: bovine serum albumin binders on microarray, profiling panel, artefact control for SMM control protein annotation, biochemical, small-molecule microarray, Alexa647 label, 635/667 nm fluorescence (AID 1118).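 Also: score merges 667 nm emission intensity and signal-to-noise per printed compound spot.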 The settings on record: BSA-A647 binding, fluorescence 635 nm, higher = more signal.
The nature of test [11]: small-molecule microarray binders of probe aXIP, primary screen, biochemical, NeuroSMM set, 635/667 nm fluorescence (AID 1119).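 Also: probe is the protein aXip251-270 applied at 1 µg/mL to compound-printed slides; binding of probe to printed compounds measured as 667 nm fluorescence plus signal to noise.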 The settings on record: higher = more signal, called active from +8 up or from −8 down.
A short description of test [12]: small-molecule binders of probe aNOTCH3, primary screen, biochemical, small-molecule microarray, 635/667 nm fluorescence (AID 1120).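 Also: probe is a biotin-tagged antibody raised against NOTCH3 rather than NOTCH3 protein; score merges spot fluorescence near 667 nm with spot signal to noise.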 To be noted: higher = more signal.
The nature of test [13]: small-molecule binders of probe aNOTCH2, primary screen, biochemical, small-molecule microarray, 635/667 nm fluorescence (AID 1121).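 Also: score merges feature fluorescence read at 667 nm with its signal to noise.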 To be noted: higher = more signal.
For test [14], the target named is Carbonic anhydrase 2 (Homo sapiens) (UniProt P00918). The test is described as follows: CAII small-molecule binders, profiling panel, biochemical, small-molecule microarray, Alexa647-labelled CAII (AID 1122). To be noted: CAII-A647 binding fluorescence, higher = more signal.
The nature of test [15]: COS7 lysate on small-molecule microarray, probe aHis, 635 nm (AID 1123).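 Also: z-score combines 667nm fluorescence intensity with signal-to-noise per printed compound spot.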 To be noted: COS7 cell lysate, fluorescence, higher = more signal.
A short description of test [16]: compound binding in COS7 lysate, probe aLAP1, primary screen, cell lysate, small-molecule microarray (AID 1124).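 Also: lysate comes from COS7 cells expressing LAP1 and is applied at 0.3 µg/mL; score merges spot fluorescence near 667 nm with signal-to-noise over triplicate slides.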 To be noted: probe aLAP1, fluorescence, higher = more signal.
Another test deals with Sam68 (KHDRBS1). The test is described as follows: Sam68 small-molecule binders, primary screen, biochemical, small-molecule microarray, 635 nm fluorescence (AID 1125).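 Also: score merges 667 nm channel intensity with signal to noise over triplicate slides.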 The settings on record: small-molecule microarray binding, higher = more signal.
Test [17] deals with Chordin-like protein 2 (CHRDL2). In words: CHRDL2 small-molecule binders, primary screen, biochemical, small-molecule microarray, 635 nm fluorescence (AID 1126).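 Also: printed compound slides probed with Chrdl2 protein at 4 µg/mL for 1 h at 4 C; score merges 667 nm emission intensity with signal to noise over three replicate slides.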 The settings on record: small-molecule microarray binding, fluorescence 635 nm; higher = more signal.
Test [18] has as its target Concanavalin-A (Canavalia ensiformis) (UniProt P02866). In words: ConA small-molecule binders, primary screen, artefact control for SMM control protein annotation, biochemical, small-molecule microarray, Alexa647 label, 635 nm (AID 1127).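 Also: z combines 667 nm emission intensity with signal-to-noise across three replicate slides.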 The settings on record: ConA-A647 binding fluorescence, higher = more signal.

Chain of Albumin (Bos taurus) (P02769 whole entry, looked up): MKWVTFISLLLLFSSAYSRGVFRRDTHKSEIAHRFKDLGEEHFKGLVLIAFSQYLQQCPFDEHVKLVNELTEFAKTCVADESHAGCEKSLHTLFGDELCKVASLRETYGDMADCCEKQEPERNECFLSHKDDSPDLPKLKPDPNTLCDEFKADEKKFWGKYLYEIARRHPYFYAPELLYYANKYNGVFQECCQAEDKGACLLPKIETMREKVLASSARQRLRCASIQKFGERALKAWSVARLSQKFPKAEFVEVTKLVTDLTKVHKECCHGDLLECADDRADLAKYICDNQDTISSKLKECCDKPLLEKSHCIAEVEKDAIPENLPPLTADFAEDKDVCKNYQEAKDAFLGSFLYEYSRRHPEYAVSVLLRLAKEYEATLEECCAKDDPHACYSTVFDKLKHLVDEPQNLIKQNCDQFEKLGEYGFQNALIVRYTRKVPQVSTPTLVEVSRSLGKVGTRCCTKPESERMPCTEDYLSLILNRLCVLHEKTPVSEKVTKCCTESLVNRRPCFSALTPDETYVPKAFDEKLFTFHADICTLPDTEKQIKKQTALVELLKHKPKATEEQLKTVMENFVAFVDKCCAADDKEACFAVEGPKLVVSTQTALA
Chain of Alpha-bungarotoxin (Bungarus multicinctus) (P60615 whole entry, looked up): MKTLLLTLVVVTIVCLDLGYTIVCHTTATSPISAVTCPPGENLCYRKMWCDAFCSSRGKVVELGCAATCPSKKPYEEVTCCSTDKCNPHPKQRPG
Chain of Left-right determination factor 2 (Homo sapiens) (O00292 whole entry, looked up): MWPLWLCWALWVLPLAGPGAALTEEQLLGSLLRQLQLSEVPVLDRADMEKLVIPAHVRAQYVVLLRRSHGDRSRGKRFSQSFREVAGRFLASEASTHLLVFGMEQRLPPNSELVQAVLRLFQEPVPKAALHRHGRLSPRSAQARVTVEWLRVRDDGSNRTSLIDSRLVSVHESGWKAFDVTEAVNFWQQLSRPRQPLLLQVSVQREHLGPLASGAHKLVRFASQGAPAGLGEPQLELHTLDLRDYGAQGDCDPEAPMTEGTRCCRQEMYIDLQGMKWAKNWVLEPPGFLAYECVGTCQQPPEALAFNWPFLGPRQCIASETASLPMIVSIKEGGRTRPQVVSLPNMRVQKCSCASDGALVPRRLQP
Chain of Concanavalin-A (Canavalia ensiformis) (P02866 whole entry, looked up): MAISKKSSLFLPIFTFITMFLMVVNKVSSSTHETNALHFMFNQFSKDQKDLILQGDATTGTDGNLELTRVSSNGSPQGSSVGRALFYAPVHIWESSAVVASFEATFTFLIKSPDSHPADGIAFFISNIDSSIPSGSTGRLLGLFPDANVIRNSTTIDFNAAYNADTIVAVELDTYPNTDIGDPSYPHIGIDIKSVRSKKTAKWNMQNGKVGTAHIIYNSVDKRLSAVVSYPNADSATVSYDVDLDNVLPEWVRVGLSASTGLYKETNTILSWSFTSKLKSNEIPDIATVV
Chain of Torsin-1A-interacting protein 1 (Homo sapiens) (Q5JTV8 whole entry, looked up): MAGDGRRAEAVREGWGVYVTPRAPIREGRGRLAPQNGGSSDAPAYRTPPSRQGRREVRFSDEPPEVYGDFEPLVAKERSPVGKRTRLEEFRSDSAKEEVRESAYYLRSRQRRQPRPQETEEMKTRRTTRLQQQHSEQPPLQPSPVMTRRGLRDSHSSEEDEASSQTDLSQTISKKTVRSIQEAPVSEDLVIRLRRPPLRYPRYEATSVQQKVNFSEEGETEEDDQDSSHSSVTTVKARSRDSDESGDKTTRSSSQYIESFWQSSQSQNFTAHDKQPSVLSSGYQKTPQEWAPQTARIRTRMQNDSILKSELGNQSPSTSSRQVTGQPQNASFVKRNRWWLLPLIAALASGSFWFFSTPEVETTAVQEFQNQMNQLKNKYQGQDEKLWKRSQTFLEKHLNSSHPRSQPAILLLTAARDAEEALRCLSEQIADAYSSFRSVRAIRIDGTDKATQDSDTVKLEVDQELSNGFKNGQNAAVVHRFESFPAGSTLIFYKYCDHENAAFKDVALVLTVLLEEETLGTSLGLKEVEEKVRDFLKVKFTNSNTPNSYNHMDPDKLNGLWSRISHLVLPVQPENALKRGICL

Regarding `[N-]=[N+]=NCc1ccccc1[C@@H]1OC(c2ccc(OCCCO)cc2)=N[C@]1(Cc1ccccc1N=[N+]=[N-])C(N)=O`, the composite z-score in test [1] was 1.43; in test [3], -0.0808; in test [4], 2.02; in [5] it was 1.11; in test [6] it was -0.0478; in [7], 0.593. In addition, the composite z-score turned out to be 1.49 in [8]; 0.804 in [9]; 2.66 in [10]; 0.825 in the test with Albumin (Bos taurus); 0.473 in test [12]; 0.299 in test [13]. In addition, the composite z-score in [14] was 0.715; in test [15], 2.8; in test [16] it was 0.202; with Sam68 (KHDRBS1) it was 1.3; in test [17], -0.124; in [18], 1.12. This molecule also displayed a z-score in test [2] of -0.613. Further, in test [11], the composite Z-score was 0.0773 (inactive).
For `COCC1C2CC[C@H]3C(OCc4ccc(F)cc4C(F)(F)F)OC[C@]4(C)[C@H]3C2=C(CN4C(=O)OC(C)(C)C)[C@H](C)C1COC` (stereo not given in full), the composite z-score in test [1] was 1.37; in [3] it was -0.13; in test [4] it was 2.61; in test [5], 1.37; in test [6], 0.0017; in [7] it was 0.177. Also, the composite z-score in test [8] was 2.19; in test [9], 1.56; in test [10], 0.9; in the test with Albumin (Bos taurus), 1.05; in test [12], 0.202; in test [13], 0.214. For the same molecule, the composite z-score in test [14] was 0.698; in test [15] it was 3.39; in test [16], 0.63; with Sam68 (KHDRBS1), 1.2; in [17], -1.12; in [18] it was 1.13. Besides, the z-score in [2] was -0.386. Moreover, in test [11], the composite Z-score is 0.973 (inactive).
In the case of `O=C1OCCC/C=C\[C@H]2OC34C=CCN(Cn5nnc6ccccc65)C(=O)[C@H]3N(CCCO)C(=O)[C@@H]4C12` (stereo not given in full), the composite z-score in test [1] was 0.692; in test [3], -2; in test [4] it was -0.44; in [5], 0.458; in test [6], -0.191; in test [7] it was 0.0952. The composite z-score is 0.574 in test [8]; 2.11 in test [9]; -1.75 in test [10]; -1.38 with Albumin (Bos taurus); -0.306 in [12]; -0.112 in test [13]. Besides, the composite z-score in test [14] was 0.896; in test [15] it was 1.82; in [16], 0.888; with Sam68 (KHDRBS1), 0.301; in test [17], -2.21; in test [18], -0.946. The same molecule yielded a z-score in [2] of -1.01. Besides, the composite Z-score in test [11] is -0.774 (inactive).
`COc1ccc([Si](C)(C)[C@H]2[C@H](CC(=O)N3CCC[C@H]3CO)O[C@@]3(C(=O)N(c4ccccc4)c4ccccc43)[C@@H]2C)cc1`: the composite z-score is -0.542 in [1]; 0.301 in test [3]; -0.363 in test [4]; -0.366 in test [5]; -0.156 in test [6]; -0.13 in test [7]. For the same molecule, the composite z-score is -0.1 in [8]; 0.429 in test [9]; 0.0488 in test [10]; 0.723 with Albumin (Bos taurus); -0.191 in [12]; -0.185 in [13]. In addition, the composite z-score in test [14] was 0.655; in test [15], -0.0779; in test [16] it was 0.0352; in the test on Sam68 (KHDRBS1), -0.126; in test [17] it was 0.515; in test [18] it was 0.493. The molecule also gave a z-score in test [2] of -1.12. Further, the composite Z-score in test [11] was -0.352 (inactive).
In the case of `C=CCC(OC(C)=O)[C@@H]1[C@@H](N(Cc2ccc(-c3cccc(C(F)(F)F)c3)o2)C(=O)Cc2ccc(OC)cc2)c2cc(OCCCO)ccc2N1C(=O)Cc1ccc(OC)cc1` (stereo not given in full), the composite z-score was -0.641 in test [1]; -0.606 in test [3]; -0.503 in test [4]; -1.26 in test [5]; -0.203 in test [6]; -0.0035 in [7]. The composite z-score was -0.196 in test [8]; -0.347 in test [9]; -0.132 in test [10]; 0.478 with Albumin (Bos taurus); -0.193 in test [12]; -0.193 in [13]. Further, the composite z-score was 0.158 in [14]; 0.043 in test [15]; -0.39 in test [16]; -0.399 in the test on Sam68 (KHDRBS1); 0.292 in test [17]; -0.947 in [18]. In [2], this molecule had a z-score of -1.46. In addition, the composite Z-score in [11] is -0.784 (inactive).
Turning to `C=CCC(OC(C)=O)[C@@H]1[C@@H](N(Cc2ccc(-c3cccc(C(F)(F)F)c3)o2)C(=O)c2ccc(C)cc2)c2cc(OCCCO)ccc2N1C(=O)c1ccc2ccccc2n1` (stereo not given in full), the composite z-score is -0.172 in [1]; 0.435 in test [3]; -0.619 in test [4]; -0.253 in test [5]; -0.0478 in test [6]; 0.278 in test [7]. In addition, the composite z-score in test [8] was 0.276; in test [9] it was -0.0885; in test [10], 1.31; in the test with Albumin (Bos taurus), -0.706; in test [12] it was 0.116; in test [13] it was -0.0255. In addition, the composite z-score was 0.053 in test [14]; 0.163 in test [15]; 0.497 in [16]; 0.0508 in the test with Sam68 (KHDRBS1); 0.232 in test [17]; -0.335 in test [18]. This molecule yielded a z-score in test [2] of -0.462. Also, the composite Z-score in [11] was 0.936 (inactive).
Take `Cc1cccc(/C=C/C=O)c1`: the composite z-score in [1] is 0.63; in test [3] it was -0.478; in test [4] it was 0.613; in [5] it was 0.207; in test [6] it was -0.0944; in [7], -0.214. Moreover, the composite z-score in test [8] was -0.104; in test [9], -0.476; in test [10], 0.549; with Albumin (Bos taurus) it was 0.92; in test [12] it was -0.139; in test [13], -0.104. The composite z-score in [14] was -0.0363; in [15], 0.93; in [16], 0.364; with Sam68 (KHDRBS1) it was 0.339; in [17], -0.058; in test [18] it was 0.786. The molecule further returned a z-score in test [2] of 0.33. Besides, in test [11], the composite Z-score is -0.77 (inactive).
